Measurements taken from PubChem BioAssay AID624115 (Johns Hopkins Ion Channel Center, 2012).
Among all 4,000 compounds or so, about 350 (8.8%) were called active.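 How the source made its calls: active means calcium fluorescence ratio at least three times the spread of buffer wells, meaning a non-specific response in parental cells; inactive means the rest.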 A selection follows.

Assay: nonspecific Ca2+ signal without MrgX1 expression – cell-based, Fluo-4 calcium flux, duplicate, agonist mode, counter-screen for MrgX1 agonist project, primary screen (AID 624115)
Settings: parental HEK293, Fluo-4 calcium fluorescence (FDSS), at 10 µM; hits give high values

| SMILES | fluorescence ratio F(max-min)/F0 |
| --- | --- |
| O=C(CN1CCN(c2ccccn2)CC1)NC1CCCCC1 | inactive |
| CC(=O)N(C)c1ccc(NC(=O)C(F)(F)F)cc1 | inactive |
| CCOC(=O)c1c(C)[nH]c(=S)c(C#N)c1-c1ccccc1 | inactive |
| Fc1cccc(Cl)c1COc1ccc(-c2nnco2)cc1 | inactive |
| O=C(Cc1nc2ccccc2[nH]c1=O)c1ccc(Cl)cc1 | inactive |
| CC1CCN(S(=O)(=O)c2nnc(NC(=O)COc3ccccc3F)s2)CC1 | inactive |
| Cc1nonc1C1CCCN1Cc1nc(-c2ccc(F)cc2F)oc1C (stereo not given) | inactive |
| O=C(c1cccc(S(=O)(=O)Nc2ccccc2Cl)c1)N1CCN(C(=O)c2ccco2)CC1 | inactive |
| CCOc1ccc(C(=O)NC2CCN(S(=O)(=O)CC)CC2)cc1 | inactive |
| CC1(C)CC2CC(C)(CN2c2ncnc3ccc(Br)cc23)C1 (stereo not given) | inactive |
| O=C(NC1CCCCC1)C1c2ccccc2C(=O)N1Cc1ccco1 (stereo not given) | inactive |
| O=C1C(Cc2ccc(O)cc2)NC(=S)N1Cc1ccccc1 (stereo not given) | inactive |
| COCCCNC(=O)C1CCN(c2ccc(N3CCOCC3)nn2)CC1 | inactive |
| Cc1ccc2nc(-c3ccc(NC(=O)c4cccnc4)cc3)oc2c1 | inactive |
| Cc1ccc(OC(=O)c2cc3ccccc3o2)cc1 | inactive |
| Cc1nccn1CCC1CCCCN1C(=O)CCc1nnc(-c2ccsc2)o1 (stereo not given) | inactive |
| Cc1cc(C)n(CCNC(=O)CC2C(=O)NCCN2Cc2ccc(C)o2)n1 (stereo not given) | inactive |
| CCN(c1cccc(C)c1)S(=O)(=O)c1ccc(-c2coc(C)n2)cc1 | inactive |
| COCCNC(=O)C1CCN(S(=O)(=O)c2ccc3c(c2)OCCO3)CC1 | inactive |
| O=c1cc(CSc2ccccn2)nc(N2CCN(c3ccccc3)CC2)[nH]1 | inactive |
| O=C(Nc1ccccc1Cl)N1CCN(c2ccc3nncn3n2)CC1 | inactive |
| COc1ccc(C(=O)Nc2c(N)nc(SCC(=O)N3CCC(C)CC3)[nH]c2=O)cc1OC | inactive |
| CC(C)CC(=O)NC(=S)NNC(=O)c1cccc([N+](=O)[O-])c1 | 53 (active) |
| COc1ccccc1Oc1nc(-c2cccnc2)nc2ccccc12 | inactive |
| O=C(Nc1nnc(-c2ccccc2)o1)c1cc(-c2cccs2)nc2ccccc12 | inactive |
| Cc1cc(=O)oc2cc(NC(=O)C3CC(=O)N(Cc4ccccc4)C3)ccc12 (stereo not given) | inactive |
| COc1ccc([N+](=O)[O-])cc1NC(=O)COC(=O)/C=C/c1ccco1 | inactive |
| C=CCSc1nc(Cc2ccc(Cl)cc2)nc2ccccc12 | inactive |

| SMILES | fluorescence ratio F(max-min)/F0 |
| --- | --- |
| O=C(Nc1ccccc1)c1nnsc1S(=O)(=O)c1ccc(Cl)cc1 | inactive |
| COc1ccc(-n2c(SCC(=O)NCc3ccco3)nnc2-c2c[nH]c3ccccc23)cc1 | inactive |
| COC(=O)c1sccc1NS(=O)(=O)c1ccc(F)cc1F | inactive |
| Nc1cc(OC(=O)c2ccccc2Br)nn1S(=O)(=O)c1ccccc1 | inactive |
| CC(C)OCCCNc1ncnc2c1[nH]c1ccc(F)cc12 | inactive |
| Brc1ccccc1C1Nc2cccc3cccc(c23)N1 | inactive |
| COc1ccc(C(=O)NC2CCCc3c2cnn3-c2cccc(C)c2C)c(OC)n1 (stereo not given) | inactive |
| Cc1ccnc(-n2sc3ccccc3c2=O)n1 | inactive |
| COc1ccc(-c2cc(C(F)(F)F)nc(S(C)(=O)=O)n2)cc1OC | inactive |
| CCOC(=O)c1[nH]c2ccc(C)cc2c1N=C(C)N(C)C | 46.4 (active) |
| Cc1cc(C)cc(NC(=S)NCCc2c[nH]c3ccccc23)c1 | inactive |
| CC(C)CNc1ncnc2c1cnn2Cc1ccc(Cl)cc1 | inactive |
| CCOc1ccccc1C1CC(c2ccc(Cl)cc2)Nc2nc(N)nn21 (stereo not given) | inactive |
| Cc1cc(Br)ccc1NC(=O)c1cnc(N2CCN(c3ccccn3)CC2)c2ccccc12 | inactive |
| Cc1c(C(=O)N2CCCc3ccccc32)sc2nc(-c3ccccc3)cn12 | inactive |
| CC(C)(C)Nc1c(-c2cccs2)nc2ccccn12 | inactive |
| CC(Oc1ccc(F)cc1)C(=O)Nc1ccccc1C(=O)NC1CC1 (stereo not given) | inactive |
| O=C(Nc1ccc(Br)cc1F)C1CC(=O)N(C2CCCCC2)C1 (stereo not given) | inactive |
| COC(=O)c1ccc(COC(=O)C2CCN(S(=O)(=O)c3c(Cl)cccc3Cl)CC2)o1 | inactive |
| C=CCNC(=O)c1cc(-c2ccccc2O)on1 | inactive |
| COc1cc(C(F)(F)F)nc2c(Br)c(C(C)(C)C)nn12 | inactive |
| CCCCC(=O)Nc1ccc2c(c1)C(=O)NC2=O | inactive |
| NC(=O)c1c(Nc2nc3c(F)cccc3s2)sc2c1CCCC2 | inactive |
| COCC(C)NC(=O)c1ccc(Cl)c(Cl)c1 (stereo not given) | inactive |
| CC(=O)N(C1=C(Cl)C(=O)c2ccccc2C1=O)c1ccc(C(=O)O)cc1 | inactive |
| CN(CC(=O)Nc1ccccc1Cl)C(=O)COc1cccc2c1OC(C)(C)C2 | inactive |
| Cc1ccc2c(c1)c1ncnc(N3CCc4ccccc4C3)c1n2C | inactive |
